Experiment [1] is described as follows: qHTS assay to identify small molecule agonists of the TGF-beta/Smad signaling pathway - cell viability counter screen (AID 1346829). Also: top concentration of the series differs between compounds; nearly all actives have a fitted effect of over 45% in size. Put shortly:
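Compound-treated SBE-bla HEK 293T cells (5 hr, 37 C) were assessed for viability with CellTiter-Glo in parallel with the reporter read.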
A general note: qHTS replaces the single test concentration by a dilution series.

Experiment [2] can be described thus: qHTS assay to identify small molecule agonists of the TGF-beta/Smad signaling pathway (AID 1346859; active = well fitted activation curve with a large enough effect in the signal ratio in the repeat runs, not every such curve was filed as active; the % refers to the signal ratio; also: series mostly up to about 77 µM). Put shortly:
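After overnight seeding, SBE-bla HEK 293T cells are dosed with compounds in DMSO and kept 5 hr at 37 C, 5% CO2. LiveBLAzer-type FRET substrate is then applied for 2 hr at room temperature.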

In experiment [3] the target is Thyrotropin-releasing hormone receptor (Homo sapiens) (UniProt P34981). Briefly: qHTS assay to identify small molecule antagonists of the thyrotropin-releasing hormone receptor (TRHR) signaling pathway (AID 1346877; active = well fitted inhibition curve with a large enough effect in the repeat runs, not every such curve was filed as active; also: series mostly up to about 51 µM). Put shortly:
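Antagonism is measured as suppression of the calcium response to 1 nM TRH in TRHR-HEK293 cells that have been dye-loaded for 2 h at 37 °C after overnight plating. Each compound is tested at 15 concentrations in triplicate.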

For experiment [4] the target is unchanged. Put plainly: qHTS assay to identify small molecule agonists of the thyrotropin-releasing hormone receptor (TRHR) signaling pathway (AID 1346891; calls by dose curve;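 also: HEK293 cells expressing TRHR with calcium dye readout; series mostly up to about 58 µM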). Put shortly: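 Compounds were tested as agonists at 15 concentrations, in triplicate, on TRHR-Hek293 cells; calcium-sensitive dye fluorescence was recorded for 3 min following addition.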
The nature of experiment [5]: Human pregnane X receptor (PXR) small molecule agonists, qHTS cell viability counter screen (AID 1346977). Also: nearly all actives have a fitted effect of over 50% in size. Put shortly:
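Viability counter screen: CellTiter-Fluor signal in PXR-Luc HepG2 cells, 24hr compound exposure, 37C, 5% CO2.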

The nature of experiment [6]: Caspase-3/7 induction in HepG2 cells by small molecules, qHTS assay (AID 1346978). Also: nearly all actives have a fitted effect of over 15% in size. Put shortly: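 Wild-type HepG2 cells, 2,000/well, settled 5 hr at 37 C and 5% CO2, then compound-treated for 17 hr; caspase-3/7 activity read by luminescent Caspase-Glo 3/7 after 30 min at room temperature.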
The nature of experiment [7]: Caspase-3/7 induction in CHO-K1 cells by small molecules, qHTS assay (AID 1346980). Also: nearly all actives have a fitted effect of over 15% in size. A digest of the protocol: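 Wild-type CHO-K1 cells exposed to compounds for 17hr at 37 C, 5% CO2. Caspase-3/7 activity then measured by Caspase-Glo 3/7 luminescence after 30min at room temperature.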
Experiment [8] is described as follows: Caspase-3/7 induction in HepG2 cells by small molecules, qHTS cell viability counter screen (AID 1346981). Also: series mostly up to about 92 µM; nearly all actives have a fitted effect of over 30% in size. A digest of the protocol: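 Cell viability is measured as a cytotoxicity counter screen alongside the Caspase-Glo 3/7 readout in identical wells. Wild-type HepG2 cells are treated with test compounds for 16 hr at 37 C before CellTiter-Fluor addition and a 1-hr incubation.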

Experiment [9] deals with Nuclear receptor subfamily 1 group I member 2 (Rattus norvegicus) (UniProt Q9R1A7). Briefly: Rat pregnane X receptor (rPXR) activation by small molecules, qHTS assay (AID 1346983). Also: potency is read from the fitted curve at half-maximal effect; nearly all actives have a fitted effect of over 20% in size. The note with it: rPXR luciferase reporter cells, One-Glo luminescence, 24 h; max activation: active compounds read high. A digest of the protocol: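 Cell-based rPXR activation assay: rPXR cells, 2,000 per well, rested 5hr at 37 C, then exposed to compounds in DMSO for 24 hr at 37 C. Luciferase activity read by One-Glo luminescence after 30 min at room temperature.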

The nature of experiment [10]: Caspase-3/7 induction in CHO-K1 cells by small molecules, qHTS cell viability counter screen (AID 1346979). Also: nearly all actives have a fitted effect of over 35% in size. A digest of the protocol:
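Viability readout by fluorescence (CellTiter-Fluor) on wild-type CHO-K1 cells exposed for 16hr at 37C and 5% CO2 to compounds delivered in DMSO; reagent incubated 1hr before reading.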

The target of experiment [11] is Cytochrome P450 2D6 (Homo sapiens) (UniProt P10635). Briefly: Cytochrome P450 Family 2 Subfamily D Member 6 (CYP2D6) small molecule antagonists: luciferase reporter qHTS assay (AID 1671196). Also: nearly all actives have a fitted effect of over 50% in size. Also: potency is read from the fitted curve at half-maximal effect. Put shortly:
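Enzyme and proluciferin substrate were first combined with test chemical for 10 min at room temperature. Adding NADPH regeneration solution started a 1 h reaction, stopped with luciferin detection reagent and read by luminescence 20 min later.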
For orientation: A reporter such as luciferase makes a cellular process visible.

The target of experiment [12] is Cytochrome P450 2C19 (Homo sapiens) (UniProt P33261). Briefly: Cytochrome P450 Family 2 Subfamily C Member 19 (CYP2C19) small molecule antagonists: luciferase reporter qHTS assay (AID 1671197). Also: nearly all actives have a fitted effect of over 65% in size. Also: potency is read from the fitted curve at half-maximal effect. Put shortly:
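P450-Glo CYP2C19 screening system; proluciferin substrate; DMSO compound stocks; 10 min RT preincubation; NADPH regeneration, 1 h at 37C; luciferin detection reagent, 20 min RT; luminescence as RLU.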

The target of experiment [13] is Voltage-gated inwardly rectifying potassium channel KCNH2 (Homo sapiens) (UniProt Q12809). Put plainly: Human Ether-a-go-go-Related Gene (hERG) channel small molecule antagonists: fluorescence cell-based qHTS assay (AID 1671200). Also: nearly all actives have a fitted effect of over 50% in size. Also: potency is read from the fitted curve at half-maximal effect. Put shortly:
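Thallium served as the potassium surrogate; its influx into dye-loaded U2OS cells carrying the channel was measured by fluorescence over 2 min.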
On the technique in general: Block of hERG is tested as a sign of cardiac risk.

Experiment [14] deals with Nuclear receptor subfamily 1 group I member 2 (Homo sapiens) (UniProt O75469). Put plainly: Human pregnane X receptor (PXR) small molecule agonists, qHTS assay (AID 1346982). Also: nearly all actives have a fitted effect of over 35% in size. Put shortly:
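Cells: HepG2 stably carrying PXR-Luc. Medium held 5% charcoal-stripped FBS. Compounds in DMSO added after 5 hr plating, incubated 24 hr, then luminescence quantified with ONE-Glo.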

The target of experiment [15] is Cytochrome P450 2C9 (Homo sapiens) (UniProt P11712). Put plainly: Cytochrome P450 Family 2 Subfamily C Member 9 (CYP2C9) small molecule antagonists: luciferase reporter qHTS assay (AID 1671198). Also: series mostly up to about 120 µM; nearly all actives have a fitted effect of over 50% in size. Put shortly:
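P450-Glo proluciferin substrate with CYP2C9 enzyme; 10 min RT preincubation, then NADPH regeneration 1 h at 37C; luciferin detection reagent 20 min RT, luminescence in relative luminescence units.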

The target in experiment [16] is Cytochrome P450 1A2 (Homo sapiens) (UniProt P05177). Briefly: Cytochrome P450 Family 1 Subfamily A Member 2 (CYP1A2) small molecule antagonists: luciferase reporter qHTS assay (AID 1671199). Also: nearly all actives have a fitted effect of over 50% in size. Also: potency is read from the fitted curve at half-maximal effect. A digest of the protocol: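 Compounds were incubated with CYP1A2 and a luminogenic proluciferin substrate for 10 min at room temperature before the reaction was started with NADPH regeneration solution. After 1 h, detection reagent was added and light output, proportional to CYP activity, was recorded.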

Experiment [17] addresses Cytochrome P450 3A4 (Homo sapiens) (UniProt P08684). Briefly: Cytochrome P450 Family 3 Subfamily A Member 4 (CYP3A4) small molecule antagonists: luciferase reporter qHTS assay (AID 1671201). A digest of the protocol: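 Relative luminescence units after 20 min with luciferin detection reagent served as read-out. Beforehand, CYP3A4 turned over a proluciferin substrate for 1 h at room temperature with NADPH regeneration, following 10 min compound preincubation.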

Molecules are shown by their SMILES. A number with no mark means an inactive call. Inconclusive results are not listed. Calls of active or inactive are those of the source. Unless noted, calls follow the shape of the dose curve; as a rule, active = well fitted curve in the direction sought with a large enough effect in the repeat runs; inconclusive = weak or mixed curves; inactive = no such curve, though single readings can be large; an effect the other way counts as inactive or inconclusive.

Cytochrome P450 3A4 (Homo sapiens), sequence (P08684 whole entry, looked up): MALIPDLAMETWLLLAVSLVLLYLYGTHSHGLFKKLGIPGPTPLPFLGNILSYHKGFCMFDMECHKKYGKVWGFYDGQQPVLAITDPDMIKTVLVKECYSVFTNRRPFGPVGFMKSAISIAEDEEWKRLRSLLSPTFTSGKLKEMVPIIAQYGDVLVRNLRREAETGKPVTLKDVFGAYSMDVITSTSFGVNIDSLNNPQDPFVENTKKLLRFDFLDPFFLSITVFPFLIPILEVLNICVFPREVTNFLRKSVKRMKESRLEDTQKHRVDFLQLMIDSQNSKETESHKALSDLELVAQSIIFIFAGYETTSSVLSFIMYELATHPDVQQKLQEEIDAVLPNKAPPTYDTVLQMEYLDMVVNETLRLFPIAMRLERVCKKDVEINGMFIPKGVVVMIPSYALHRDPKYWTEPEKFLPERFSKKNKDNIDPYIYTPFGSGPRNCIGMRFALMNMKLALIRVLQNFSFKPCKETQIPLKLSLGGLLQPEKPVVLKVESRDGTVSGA
Cytochrome P450 1A2 (Homo sapiens), sequence (P05177 whole entry, looked up): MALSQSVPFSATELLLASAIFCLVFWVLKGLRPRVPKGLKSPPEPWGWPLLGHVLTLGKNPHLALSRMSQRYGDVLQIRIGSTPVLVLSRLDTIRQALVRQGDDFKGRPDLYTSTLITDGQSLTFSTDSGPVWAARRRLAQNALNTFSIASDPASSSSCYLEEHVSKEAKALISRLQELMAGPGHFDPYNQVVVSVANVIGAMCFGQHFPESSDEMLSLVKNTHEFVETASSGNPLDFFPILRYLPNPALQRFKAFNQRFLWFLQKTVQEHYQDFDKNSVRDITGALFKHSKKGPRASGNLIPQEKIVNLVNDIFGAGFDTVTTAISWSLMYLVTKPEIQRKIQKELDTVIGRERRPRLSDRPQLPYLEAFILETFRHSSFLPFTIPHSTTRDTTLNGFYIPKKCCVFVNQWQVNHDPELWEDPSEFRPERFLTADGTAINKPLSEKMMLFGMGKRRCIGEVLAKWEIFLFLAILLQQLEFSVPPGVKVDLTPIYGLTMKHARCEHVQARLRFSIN
Nuclear receptor subfamily 1 group I member 2 (Homo sapiens), sequence (O75469 whole entry, looked up): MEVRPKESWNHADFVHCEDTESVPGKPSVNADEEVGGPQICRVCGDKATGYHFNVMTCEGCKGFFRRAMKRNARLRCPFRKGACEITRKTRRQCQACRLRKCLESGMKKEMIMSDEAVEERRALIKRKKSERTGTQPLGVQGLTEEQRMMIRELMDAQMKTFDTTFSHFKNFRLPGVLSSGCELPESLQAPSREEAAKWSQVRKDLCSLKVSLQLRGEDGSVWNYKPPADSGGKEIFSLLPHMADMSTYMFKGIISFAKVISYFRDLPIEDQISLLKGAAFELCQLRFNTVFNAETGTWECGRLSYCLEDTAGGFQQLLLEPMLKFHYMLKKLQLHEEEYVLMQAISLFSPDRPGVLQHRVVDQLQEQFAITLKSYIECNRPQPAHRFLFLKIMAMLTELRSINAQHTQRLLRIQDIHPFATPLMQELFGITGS
Thyrotropin-releasing hormone receptor (Homo sapiens), sequence (P34981 whole entry, looked up): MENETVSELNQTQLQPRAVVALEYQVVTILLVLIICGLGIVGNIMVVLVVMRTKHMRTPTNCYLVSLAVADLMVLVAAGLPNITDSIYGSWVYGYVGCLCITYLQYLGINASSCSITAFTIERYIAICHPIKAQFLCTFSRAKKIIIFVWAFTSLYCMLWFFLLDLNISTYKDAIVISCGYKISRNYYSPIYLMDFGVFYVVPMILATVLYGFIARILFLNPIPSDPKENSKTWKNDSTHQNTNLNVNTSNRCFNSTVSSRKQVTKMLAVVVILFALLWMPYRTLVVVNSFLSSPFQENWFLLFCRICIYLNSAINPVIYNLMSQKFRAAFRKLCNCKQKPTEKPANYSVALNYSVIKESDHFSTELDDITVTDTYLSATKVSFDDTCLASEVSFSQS
Cytochrome P450 2D6 (Homo sapiens), sequence (P10635 whole entry, looked up): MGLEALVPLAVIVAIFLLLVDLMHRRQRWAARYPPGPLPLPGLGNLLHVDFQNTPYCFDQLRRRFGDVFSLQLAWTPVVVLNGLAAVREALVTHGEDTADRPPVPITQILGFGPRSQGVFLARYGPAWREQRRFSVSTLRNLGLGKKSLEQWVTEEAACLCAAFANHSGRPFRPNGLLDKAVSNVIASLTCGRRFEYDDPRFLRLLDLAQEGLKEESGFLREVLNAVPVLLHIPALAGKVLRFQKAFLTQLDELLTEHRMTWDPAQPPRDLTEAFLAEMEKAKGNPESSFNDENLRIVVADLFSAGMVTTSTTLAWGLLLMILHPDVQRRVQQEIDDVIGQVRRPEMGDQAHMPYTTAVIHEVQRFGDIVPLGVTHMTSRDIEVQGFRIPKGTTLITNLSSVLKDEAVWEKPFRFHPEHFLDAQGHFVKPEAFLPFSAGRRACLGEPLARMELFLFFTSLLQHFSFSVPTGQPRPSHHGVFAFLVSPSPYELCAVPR
Cytochrome P450 2C9 (Homo sapiens), sequence (P11712 whole entry, looked up): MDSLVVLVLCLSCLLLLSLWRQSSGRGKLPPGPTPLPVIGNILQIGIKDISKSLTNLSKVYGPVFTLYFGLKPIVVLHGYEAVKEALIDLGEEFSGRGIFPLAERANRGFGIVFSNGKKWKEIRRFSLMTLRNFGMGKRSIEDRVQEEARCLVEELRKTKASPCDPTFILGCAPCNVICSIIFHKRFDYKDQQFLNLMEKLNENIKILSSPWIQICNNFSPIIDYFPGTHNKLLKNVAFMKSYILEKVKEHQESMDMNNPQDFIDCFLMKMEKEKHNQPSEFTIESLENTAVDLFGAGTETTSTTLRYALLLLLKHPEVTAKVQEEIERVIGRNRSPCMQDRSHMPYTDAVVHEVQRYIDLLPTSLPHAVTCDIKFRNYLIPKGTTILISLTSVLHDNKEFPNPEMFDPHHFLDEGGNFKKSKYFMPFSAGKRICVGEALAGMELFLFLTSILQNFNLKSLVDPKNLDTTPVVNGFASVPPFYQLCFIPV
Voltage-gated inwardly rectifying potassium channel KCNH2 (Homo sapiens), sequence (Q12809 whole entry, looked up): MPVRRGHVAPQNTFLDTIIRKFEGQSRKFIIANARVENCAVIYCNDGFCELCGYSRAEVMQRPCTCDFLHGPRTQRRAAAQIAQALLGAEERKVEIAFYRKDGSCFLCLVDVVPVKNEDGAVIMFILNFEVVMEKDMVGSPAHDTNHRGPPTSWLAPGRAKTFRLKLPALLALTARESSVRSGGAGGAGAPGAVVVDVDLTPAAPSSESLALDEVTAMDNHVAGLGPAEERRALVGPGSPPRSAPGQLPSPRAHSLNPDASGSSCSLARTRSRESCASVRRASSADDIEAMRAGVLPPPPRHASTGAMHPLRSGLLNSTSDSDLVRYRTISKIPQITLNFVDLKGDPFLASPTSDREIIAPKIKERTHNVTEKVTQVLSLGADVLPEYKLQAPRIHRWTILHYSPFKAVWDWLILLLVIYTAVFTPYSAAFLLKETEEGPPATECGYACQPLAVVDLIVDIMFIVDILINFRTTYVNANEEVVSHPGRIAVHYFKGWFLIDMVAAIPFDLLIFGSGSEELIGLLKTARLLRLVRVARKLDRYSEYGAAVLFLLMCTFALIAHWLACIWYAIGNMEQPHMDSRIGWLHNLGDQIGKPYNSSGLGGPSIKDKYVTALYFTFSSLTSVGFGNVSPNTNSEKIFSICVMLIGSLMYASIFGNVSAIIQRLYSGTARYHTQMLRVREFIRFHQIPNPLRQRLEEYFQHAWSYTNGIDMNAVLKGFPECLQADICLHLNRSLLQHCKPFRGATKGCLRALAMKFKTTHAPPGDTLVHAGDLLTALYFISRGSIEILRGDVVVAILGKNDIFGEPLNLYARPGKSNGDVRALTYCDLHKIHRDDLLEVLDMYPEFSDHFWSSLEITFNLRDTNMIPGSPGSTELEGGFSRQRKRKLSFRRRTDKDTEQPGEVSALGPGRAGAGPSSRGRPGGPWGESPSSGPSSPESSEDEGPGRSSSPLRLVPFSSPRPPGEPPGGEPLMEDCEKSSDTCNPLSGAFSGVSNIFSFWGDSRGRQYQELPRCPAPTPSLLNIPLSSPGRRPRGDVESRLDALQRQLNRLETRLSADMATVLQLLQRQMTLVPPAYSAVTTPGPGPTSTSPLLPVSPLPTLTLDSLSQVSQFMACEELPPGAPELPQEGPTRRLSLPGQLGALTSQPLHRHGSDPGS
Cytochrome P450 2C19 (Homo sapiens), sequence (P33261 whole entry, looked up): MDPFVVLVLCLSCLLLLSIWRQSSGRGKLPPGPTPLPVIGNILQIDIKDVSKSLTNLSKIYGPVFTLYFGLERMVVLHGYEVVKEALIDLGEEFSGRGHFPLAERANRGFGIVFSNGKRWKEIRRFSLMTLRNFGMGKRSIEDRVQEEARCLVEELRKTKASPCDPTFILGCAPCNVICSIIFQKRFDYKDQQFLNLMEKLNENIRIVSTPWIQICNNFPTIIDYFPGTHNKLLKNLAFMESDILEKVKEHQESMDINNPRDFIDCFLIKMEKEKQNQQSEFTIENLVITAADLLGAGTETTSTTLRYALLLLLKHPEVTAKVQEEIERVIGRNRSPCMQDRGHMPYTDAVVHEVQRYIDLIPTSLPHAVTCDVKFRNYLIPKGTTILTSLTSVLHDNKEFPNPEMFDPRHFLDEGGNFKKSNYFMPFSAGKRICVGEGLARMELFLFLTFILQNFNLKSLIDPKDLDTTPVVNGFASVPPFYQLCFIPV
Nuclear receptor subfamily 1 group I member 2 (Rattus norvegicus), sequence (Q9R1A7 whole entry, looked up): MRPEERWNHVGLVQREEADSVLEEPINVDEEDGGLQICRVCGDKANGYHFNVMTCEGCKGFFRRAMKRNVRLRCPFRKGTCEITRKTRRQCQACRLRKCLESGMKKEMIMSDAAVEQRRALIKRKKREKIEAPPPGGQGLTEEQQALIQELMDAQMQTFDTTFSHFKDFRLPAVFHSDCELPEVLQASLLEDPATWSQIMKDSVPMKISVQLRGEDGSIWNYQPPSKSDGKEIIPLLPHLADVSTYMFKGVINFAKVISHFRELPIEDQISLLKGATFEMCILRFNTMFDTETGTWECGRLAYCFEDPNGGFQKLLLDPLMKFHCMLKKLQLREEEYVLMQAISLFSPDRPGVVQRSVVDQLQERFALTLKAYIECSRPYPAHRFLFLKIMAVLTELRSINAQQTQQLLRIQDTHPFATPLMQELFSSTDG

On to `C[C@@H]1C[C@H]2[C@@H]3C[C@H](F)C4=CC(=O)C=C[C@]4(C)[C@@]3(F)[C@@H](O)C[C@]2(C)[C@@]1(O)C(=O)CO`, for which the call in [1], in experiment [2], in experiment [3], in [4], in experiment [6] and in experiment [7] was inactive. Also, the Potency entry in experiment [5] and in experiment [8] was “inactive” throughout. Moreover, the Potency in experiment [9] is 1.41 µM (active).
Turning to `Cc1nc2n(c(=O)c1CCN1CCC(C(=O)c3ccc(F)cc3)CC1)CCS2`, the compound was classed as inactive in experiment [1], in experiment [2], in experiment [3], in [4], in experiment [6] and in [7]. For the same compound, the Potency entry in experiment [10], in experiment [8] and in [12] was “inactive” each time. In addition, the Potency in experiment [11] was 0.49 µM (active); in experiment [13], 9.52 µM (active).
For `CC(C)(C)NCCO`, the result in experiment [1], in [2], in experiment [3], in experiment [4] and in experiment [6] was inactive. Further, the Potency result in experiment [5], in [8], in experiment [14], in [11], in experiment [12] and in [15] was “inactive” each time. For the same compound, the Potency entry in experiment [13] and in experiment [17] was “inactive” in each case. The Potency in experiment [16] was 39.9 µM (active).
On to `CCS(=O)(=O)CCn1c([N+](=O)[O-])cnc1C`, for which the compound was classed as inactive in [1], in experiment [2], in [3], in experiment [4], in experiment [6] and in experiment [7]. Besides, the Potency result in experiment [5], in experiment [8] and in [13] was “inactive” each time.
Consider `CC(=O)c1ccc(OCC(=O)N2CCCCC2)cc1`, for which the compound was called inactive in experiment [1], in experiment [2], in experiment [3], in [4], in experiment [6] and in experiment [7]. Besides, the Potency entry in [5], in [8], in [11], in [15], in experiment [16] and in experiment [13] was “inactive” in each case. Also, the Potency result in experiment [17] was “inactive”.
As to `Cc1ccccc1N1CCN(CCc2nnc3n2CCCC3)CC1`, the outcome in experiment [1], in experiment [2], in experiment [3], in [4], in experiment [6] and in experiment [7] was inactive. The Potency entry in [5], in [8], in [12], in experiment [15], in experiment [13] and in experiment [17] was “inactive” throughout. Further, the Potency in [11] is 13.8 µM (active).
On to `Cc1cccc(NC(=S)N(C)C)c1`, for which the call in experiment [1], in experiment [2], in experiment [3], in experiment [4], in experiment [6] and in [7] was inactive. Moreover, the Potency result in experiment [10], in experiment [8], in experiment [11], in experiment [15], in experiment [13] and in [17] was “inactive” in each case. Also, the figures for the Potency in experiment [12] and in experiment [16] were 79.6 µM (active) and 35.6 µM (active), respectively.
In the case of `CC(C)CCCCCCOC(=O)C1CCCCC1C(=O)OCCCCCCC(C)C` (stereo not drawn), the call in experiment [1], in experiment [2], in experiment [3], in experiment [4] and in experiment [6] was inactive. In addition, the Potency result in experiment [5], in [8], in experiment [14], in experiment [11], in [12] and in experiment [16] was “inactive” each time. Further, in experiment [13], the Potency entry is “inactive”.
As for `Cc1cc(O)c2c(c1)C(=O)c1cccc(O)c1C2=O`, the result in experiment [1], in experiment [2], in experiment [3], in experiment [4], in [6] and in experiment [7] was inactive. The Potency result in experiment [5], in experiment [8], in experiment [11], in experiment [12], in [15] and in [13] was “inactive” throughout. Moreover, in experiment [17], the Potency result was “inactive”. In experiment [16], the Potency is 15.5 µM (active).
As to `C[CH2][Ge]([Cl])([CH2]C)[CH2]C`, the compound was classed as inactive in experiment [1], in experiment [2], in experiment [3], in experiment [4], in experiment [6] and in experiment [7]. Moreover, the Potency entry in [5], in experiment [8], in [14], in experiment [11], in experiment [12] and in experiment [16] was “inactive” in each case. The Potency entry in experiment [13] and in [17] was “inactive” throughout.

The values are drawn from PubChem BioAssay (Tox21).
